Only some compounds are listed: those with a hit (about 10% of all), similar ones and a draw of the others.
GPT2 inh = Primary qHTS assay for inhibitors of Glutamate pyruvate transaminase 2 (GPT2). Potency, µM (top dose mostly 57.7 µM), inactives show at the highest dose activity change, negative = inhibition, usual class: inhibitors. Recombinant GPT2, coupled pyruvate oxidase/HRP Amplex Red fluorescence. AID 1671188, 2021. Alanine aminotransferase 2 (Homo sapiens), Q8TD30. 0.25% of 100,000 active; note: % is set by controls: 0 for no effect and ±100 for the full control effect; nearly all actives have a fitted effect of over 60% in size
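Recombinant GPT2 (10ng/uL) with 250uM a-KG and 2mM L-alanine, 30 min at room temperature, in HEPES pH 7.5 buffer. Pyruvate detected by pyruvate oxidase/HRP/Amplex Red fluorescence after 30 min in the dark; AOA (50uM) as positive control.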
FLuc inh-1 = Firefly luciferase inhibition profiling of diverse chemical library using quantitative high-throughput screening; Potency, µM (doses to about 115 µM), usual class: inhibitors; AID 1347043, 2019; Luciferin 4-monooxygenase (Photinus pyralis), P08659; 2.5% of 76,000 active; purified P. pyralis luciferase, luminescence, biochemical; note: % is set by controls: 0 for no effect and ±100 for the full control effect; nearly all actives have a fitted effect of over 65% in size
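Luminescence read by CCD imaging after purified firefly luciferase (10nM final) was added to substrate buffer holding 10uM D-luciferin and 10uM ATP, pH 7.5, pre-dosed with compound.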
3T3 cytotox = Cytotoxic Profiling in NIH 3T3 Cell Line of Diverse Libraries Using Quantitative High-Throughput Screening | Potency, µM (top dose mostly 96.7 µM), for inactives: top-dose activity change, negative = cytotoxicity, most hits filed as inhibitors | AID 1345082, 2018 | NIH 3T3 viability, CellTiter-Glo ATP luminescence, 48-72 h | 4.3% of 94,000 active; note: % is set by controls: 0 for no effect and ±100 for the full control effect; nearly all actives have a fitted effect of over 55% in size
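Viability of NIH 3T3 cells after 48 or 72 hr compound treatment at 37 °C was assessed by CellTiter-Glo, with luminescence imaged following a 10 min room-temperature step.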
HEK293 tox = Cytotoxic Profiling in HEK 293 Cell Line of Diverse Libraries Using Quantitative High-Throughput Screening. AID 1345083, 2018. HEK 293 viability, ATP luminescence (CellTiter-Glo), 48-72 h. Potency, µM (titrated, usually from 115 µM), for inactives: top-dose activity change, negative = cytotoxicity, most hits filed as inhibitors. 6.6% of 94,000 active; note: % is set by controls: 0 for no effect and ±100 for the full control effect; nearly all actives have a fitted effect of over 60% in size
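CellTiter-Glo luminescence (cellular ATP) was read after 48 or 72 hr of compound exposure at 37 degree Celsius. Cells were HEK 293 plated at 250 cells/well.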
NPR1 antag = Natriuretic polypeptide receptor (hNpr1) antagonism - Primary qHTS; Atrial natriuretic peptide receptor 1 (Homo sapiens), P16066; HEK293 hNpr1 GloSensor cGMP, ANP-stimulated luminescence; Potency, µM (titrated, usually from 46.3 µM), inactives show at the highest dose activity change, negative = inhibition, usual class: inhibitors; 1.6% of 76,000 active; AID 1347048, 2019; calls by dose curve; note: % is set by controls: 0 for no effect and ±100 for the full control effect; nearly all actives have a fitted effect of over 60% in size
Target sequence (P16066 whole entry, looked up): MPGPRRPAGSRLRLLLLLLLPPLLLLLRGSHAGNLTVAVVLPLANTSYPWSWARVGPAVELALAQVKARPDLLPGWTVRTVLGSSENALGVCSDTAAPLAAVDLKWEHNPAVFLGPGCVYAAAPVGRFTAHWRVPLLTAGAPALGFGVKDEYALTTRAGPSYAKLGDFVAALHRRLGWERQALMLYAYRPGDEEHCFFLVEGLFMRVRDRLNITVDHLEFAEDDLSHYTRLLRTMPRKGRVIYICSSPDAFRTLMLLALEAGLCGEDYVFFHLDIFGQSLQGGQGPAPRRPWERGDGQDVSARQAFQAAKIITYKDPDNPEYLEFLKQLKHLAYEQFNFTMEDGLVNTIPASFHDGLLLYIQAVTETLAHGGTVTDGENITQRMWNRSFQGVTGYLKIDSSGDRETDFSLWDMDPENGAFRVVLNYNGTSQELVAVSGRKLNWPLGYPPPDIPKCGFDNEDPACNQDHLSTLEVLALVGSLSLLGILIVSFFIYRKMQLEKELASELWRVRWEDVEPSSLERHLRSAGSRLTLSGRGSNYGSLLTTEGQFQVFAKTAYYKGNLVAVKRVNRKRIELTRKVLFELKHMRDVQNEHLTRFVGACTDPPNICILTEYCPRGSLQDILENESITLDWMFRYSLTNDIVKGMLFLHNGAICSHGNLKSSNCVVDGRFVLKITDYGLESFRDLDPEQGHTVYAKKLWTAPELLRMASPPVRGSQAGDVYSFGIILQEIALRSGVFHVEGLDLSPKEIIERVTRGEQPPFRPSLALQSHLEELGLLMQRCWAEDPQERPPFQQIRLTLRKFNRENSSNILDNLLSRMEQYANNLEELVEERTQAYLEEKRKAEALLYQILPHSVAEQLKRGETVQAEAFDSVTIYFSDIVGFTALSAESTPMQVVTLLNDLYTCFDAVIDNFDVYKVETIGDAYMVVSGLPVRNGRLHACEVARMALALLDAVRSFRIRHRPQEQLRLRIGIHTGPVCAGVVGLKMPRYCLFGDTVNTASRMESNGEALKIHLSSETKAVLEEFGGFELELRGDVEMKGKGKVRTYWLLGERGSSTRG
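HEK293 cells stably expressing human Npr1 and cGMP GloSensor pGS-40F, loaded 2 h with 2% GloSensor reagent, given compound 30 min at room temperature. Luminescence read before and 20 min after 0.1 nM hNppA.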
FLuc SDR -ATP = Firefly luciferase (FLuc-C-HiBiT) SDR gain of signal screen - without ATP. shares compounds with FLuc inh-1. Purified FLuc-C-HiBiT, Nano-Glo HiBiT luminescence, no ATP. Potency, µM (doses to about 32.7 µM), without a hit: at the highest dose activation (signal gain), most hits filed as activators. 7.8% of 1,300 active. AID 1963318, 2024; note: nearly all actives have a fitted effect of over 55% in size
FLuc SDR ATP = Firefly luciferase (FLuc-C-HiBiT) SDR gain of signal screen - plus ATP. shares compounds with FLuc inh-1. purified FLuc-C-HiBiT + ATP, HiBiT complementation luminescence. Potency, µM (doses to about 32.7 µM), without a hit: at the highest dose activation (gain of signal), hits mostly activators. 8.7% of 1,300 active. AID 1963319, 2024;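 note: signal reports ligand binding via conformational change of the enzyme rather than luciferase catalysis; % of control where 0% means no effect; nearly all actives have a fitted effect of over 55% in size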
FLuc inh-2 = Firefly luciferase (FLuc-C-HiBiT) enzymatic inhibition screen - Functional assay; shares compounds with FLuc inh-1; purified FLuc-C-HiBiT enzyme, luciferin luminescence; Potency, µM (titrated, usually from 32.7 µM), for the others: at the highest dose activity change, negative = inhibition, hits mostly inhibitors; 42% of 1,300 active; AID 1963320, 2024; note: % is set by controls: 0 for no effect and ±100 for the full control effect; nearly all actives have a fitted effect of over 70% in size
* marks the source's active call; other numbers are inactive results; i = inactive; ? = inconclusive; · = no result shown; [ ] = dose if it differs, or a comment. Unless noted, calls come from the whole dose curve; as a rule, active = well fitted curve in the direction sought with a large enough effect; inconclusive = small, poorly fitted or top-dose-only effect, or another doubt; inactive = no such curve, though single readings can be large; an effect the other way counts as inactive or inconclusive. Potency is the fitted concentration of half-maximal effect.

SMILES	GPT2 inh	FLuc inh-1	3T3 cytotox	HEK293 tox	NPR1 antag	FLuc SDR -ATP	FLuc SDR ATP	FLuc inh-2
COc1ccc(-c2cc3c(=O)n(CCNC(=O)Cc4cccs4)ccn3n2)cc1	i	8.91µM*	?	?	-19.2%	?	?	?
Cc1ccc(NC(=O)Nc2ccc(C)n(CC(=O)NC3CCCC3)c2=O)cc1	-8.5%	0.398µM*	?	?	?	1.57µM*	?	0.7µM*
COc1ccc(-c2nc3ccccc3s2)cc1NC(=O)c1cccc([N+](=O)[O-])c1C	·	·	·	·	·	14.6%	14.1%	6.24µM*
Cc1ccc(-n2ncc3c(N4CCC(Cc5ccccc5)CC4)ncnc32)cc1	·	·	·	·	·	16.0%	15.8%	-16.7%
COc1cccc(C(=O)Nc2cccc(-c3nnc4n3CCCC4)c2)c1	4.2%	i	-15.8%	-22.6%	-4.6%	·	·	·
COC(=O)[C@@H]1[C@H]2C[C@H]3c4[nH]c5ccccc5c4CCN3C[C@@H]2CC[C@@H]1O	2.2%	·	·	·	·	·	·	·
O[C@@H]1C[C@@H](c2nc(-c3ccc4c(c3)OCO4)no2)N(Cc2ccc(C(F)(F)F)cc2)C1	-5.3%[88.5 µM]	i	?	?	-11.4%[70.6 µM]	·	·	·
CCOc1ccc(C(=O)N2CCC(c3n[nH]c(=O)n3Cc3ccc(OC)cc3)CC2)cc1	i	i	-7.4%	4.9%	-5.6%	·	·	·
O=C(C1CCCCC1)N1CCC2(CC1)NC(=O)N(c1cccc(F)c1)N2	?	i	?	?	7.3%	·	·	·
COc1cccc(C(=O)Nc2ccc3nc(SCC(=O)N4CCOCC4)sc3c2)c1	·	·	·	·	·	?	21.2%	9.89µM*
CCN1c2cc(C(=O)Nc3ccc(Br)c(C)c3)ccc2C(=O)N2CCCCC21 (stereo not given)	i	i	?	?	-0.6%	·	·	·
COc1ccc(CNC(=O)Nc2cccc(-c3ccc(N4CCOCC4)nn3)c2)cc1	i	0.891µM*	-28.6%	?	-28.7%	?	?	1.97µM*
COc1ccc(C(=O)N2CCC(c3nn(-c4ccc(F)cc4)c(=O)[nH]3)CC2)cc1	i	i	-20.4%	-10.9%	0.0%	·	·	·
Cc1cn2c(=O)cc(COC(=O)c3cccc(NC(=O)COc4ccccc4Cl)c3)nc2s1	·	·	·	·	·	12.9%	9.89µM*	7µM*
COc1ccccc1C(=O)NCCn1ccn2nc(-c3ccc(C)c(C)c3)cc2c1=O	i	i	-26.8%	-25.8%	-4.3%	·	·	·
C[S+](=O)([O-])c1ccc(-c2ncc3c(n2)OCCN(Cc2ccc(F)cc2F)C3=O)cc1	2.1%	i	-17.0%	?	-10.5%	·	·	·
c1cc(-c2nc(-c3ccc(OC4CNC4)cc3)no2)ccn1	i	?	?	?	-2.5%	·	·	·
CNC(=O)CCn1ncc2cc(OCc3ccccc3-c3c(Cl)cccc3OC)ccc21	0.8%	i	?	?	1.2%	·	·	·
COc1cc(NC(=O)Nc2cccc(-c3ccc(N4CCOCC4)nn3)c2)cc(OC)c1	i	0.708µM*	31.6µM*	?	?	?	?	1.76µM*
O=C(NCC1CC1)C1CCCN(c2ccnc3ccnn23)C1 (stereo not given)	4.7%[88.5 µM]	·	-18.5%[138 µM]	2.9%[172 µM]	·	·	·	·
COc1ccc(NC(=O)C2CCN(C(=O)c3ncn4c3COC(c3ccccc3)C4)CC2)cc1Cl (stereo not given)	1.3%	1.26µM*	1.0%	1.2%	?	14.8%	0.624µM*	0.881µM*
COc1cccc(Nc2cc3c(cn2)CN(C(C)=O)CCN3)c1	3.3%[88.5 µM]	1.78µM*	?	?	-30.4%[70.6 µM]	?	?	9.04µM*
CC(=O)NC1CCN(Cc2cn(-c3ccc(C)cc3)nc2-c2cccc(C)c2)C1 (stereo not given)	i	12.6µM*	?	?	-0.7%	14.7%	9.1%	?
Cc1ncc(C(=O)NCc2ccc3[nH]c(-c4ccccc4F)c(C)c3c2)c(C)n1	-5.0%[11.5 µM]	6.31µM*	?	?	7.94µM*	17.6%	13.5%	7.85µM*
CCNC(=O)c1cccnc1OC1CCN(C(=O)c2ccc(C)c(C)c2)C1 (stereo not given)	-0.1%	i	4.5%	5.1%	4.6%	·	·	·
SMILES	GPT2 inh	FLuc inh-1	3T3 cytotox	HEK293 tox	NPR1 antag	FLuc SDR -ATP	FLuc SDR ATP	FLuc inh-2
O=C(Cc1ccccc1Cl)N1CCCN(c2cc(-c3ccccc3)[nH]n2)CC1	?	i	?	?	-9.2%	·	·	·
O=C1CCN(C(=O)C2CCN(C(=O)CCc3c[nH]c4ccccc34)CC2)CCCCCCN1	i	i	-19.3%	-5.0%	-7.3%	·	·	·
COc1ccc(C(=O)N2CCCN(c3cc(-c4ccc(OC)cc4)[nH]n3)CC2)cc1	-21.2%	i	-27.2%	?	-20.9%	·	·	·
Cn1ccnc1CN1C(=O)CO[C@H](c2ccc(NC(=O)Nc3ccccc3)cc2)[C@H]1CO	1.4%	10µM*	1.9%	-3.9%	-0.3%	17.8%	13.4%	?
Cc1ccc(-n2nc(C)c([C@@H]3C=C[C@@H](NC(=O)NC(C)C)C3)c2C)cc1Cl	-4.5%[88.5 µM]	3.55µM*	63.1µM*	?	15.8µM*	29.8%[49.3 µM]	?	14.3µM*
COc1ccc(-c2noc([C@@H]3C[C@@H](O)CN3Cc3cc4ccccc4o3)n2)cc1	-2.5%[88.5 µM]	5.01µM*	-9.5%[174 µM]	-10.8%[172 µM]	?	18.4%[49.3 µM]	?	16.1µM*
Cc1cc(=O)n(CC(=O)Nc2ccc(C)c(Cl)c2)c(N2CCN(c3ccccc3)CC2)n1	i	i	?	?	-9.7%	·	·	·
CN(C)CCNC(=O)c1cccc2c1CCN2C(=O)Nc1ccccc1	i	3.55µM*	-4.3%	?	?	17.1%	1.11µM*	0.7µM*
CC1CCC(NC(=O)C2CCN(C(=O)c3ncn4c3COC(c3ccccc3)C4)CC2)CC1 (stereo not given)	i	2.82µM*	i	3.6%	0.0%	11.8%	3.13µM*	2.48µM*
O=C(CCC(F)(F)F)N1CCCC(CCc2c(F)cccc2F)C1 (stereo not given)	-6.5%	i	?	-28.7%	0.0%	·	·	·
CCCCNC(=O)C1CCN(C(=O)c2ncn3c2COC(c2ccccc2)C3)CC1 (stereo not given)	i	7.08µM*	2.3%	-2.3%	1.9%	13.8%	?	?
COc1ccc(OC)c(S(=O)(=O)N[C@H]2CO[C@H]3[C@@H]2OC[C@H]3OC(=O)Nc2ccc(C(C)=O)cc2)c1	-3.4%	i	i	2.6%	-0.4%	·	·	·
CCN(CC)CC(C)NC(C)C (stereo not given)	-6.4%[88.5 µM]	·	i	i	·	·	·	·
